Source: PubChem
EWS-Fli inh: inhibitors of EWS/Fli oncoprotein transcriptional activity. A673 NR0B1-luciferase reporter, viability-normalised. inhibition, % at 12.6 µM. 350,000 compounds, 0.67% hits. AID 651661;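 active means mean inhibition of at least 50% after viability correction, with every replicate also passing that limit; inconclusive means mean reaches 50% but only one of two replicates passes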;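 further: firefly luciferase signal divided by Alamar Blue viability fluorescence both relative to DMSO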
LGR2 antag: blocks bursicon-induced cAMP signaling via Drosophila LGR2; HEK293 LGR2, CRE-luciferase, bursicon-stimulated, 4 h; 380,000 compounds, 0.35% hits; AID 720647; inhibition, % at 9.99 µM;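 active means drop in luminescence signal, shown as inhibition above about 50% in the replicate tests, limit read from the data, passing the limit was not always enough; inconclusive means probably only some replicates passing the limit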;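 further: agonist challenge used bursicon conditioned medium at about half maximal strength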
PAX8 inh HTS: PAX8 transcriptional activity inhibition | inhibition, % at 12.6 µM | RMG-I TPO-luciferase reporter, SteadyGlo, 24 h | 360,000 compounds, 1.2% hits | AID 652154;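 active means mean replicate inhibition at least 60% with every replicate also reaching 60%; inconclusive means only one of the two criteria is met; inactive means mean below 60% and not all replicates reaching 60%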;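 further: luciferase light reporting Pax8 driven TPO promoter activity; plate controls were median of neutral control wells for no effect and mitoxantrone controls for full effect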
CFTR F508del cor: correctors of CFTR F508del function in bronchial epithelial cells; activity (quench increase), % at 7.58 µM; 350,000 compounds, 0.36% hits; CFBE cells, YFP halide quenching; stimulated with forskolin plus potentiator P3; % fluorescence drop versus neutral controls;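 active means mean added fluorescence quench of at least 8% versus neutral control, with both replicates also reaching 8%; inconclusive means only one of the mean or replicate conditions met; inactive means mean below 8% and not both replicates reaching 8%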;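 further: cells transiently co-express mutant CFTR-F508del with the halide-sensitive YFP; corrector assay measuring rescue of mutant channel to the surface after 24 h compound exposure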
* hit, by the source's call; u = inconclusive; x = no result shown; ! = not active in a repeat. Sampled rows, rich in hits. Any-hit rate of the full collection: about 1.8%.

SMILES	EWS-Fli inh	LGR2 antag	PAX8 inh HTS	CFTR F508del cor
C=Cc1cc(OC)c2c(c1)c(=O)oc1c2cc(OC)c2c(O)ccc(C3OC(C)C(O)C(C)(O)C3O)c21 (stereo not given)	27.7	x	88.8*	17.7*
COc1ccc(/C=N\N=C(N)N)cc1	5.3	29.4	-13.6	x
O=C1NC(=O)N(CCc2ccc(F)cc2)C(=O)/C1=C\C=C\c1ccccc1	37.3	1.2	-5.9	-0.3
CCN(CC)c1ccc(N=Cc2c(O)n(CCc3ccc(OC)c(OC)c3)c(=O)[nH]c2=O)cc1	x	51.0*	-23.4	x
CN1C(=O)NC(=O)/C(=C\C=C\c2ccccc2[N+](=O)[O-])C1=O	66.9*	-3.0	9.9	0.8
CCOC(=O)[C@]12Cc3cc(C)ccc3[C@H]1N(CCC(=O)OC)C(=O)c1ccccc12	21.0	52.8*	16.9	1.7
Cc1cc(=O)oc2c(C)c(OCC(=O)N3CCC(C(=O)O)(c4ccccc4)CC3)ccc12	7.1	15.7	x	-0.9
COC(=O)CCCC(NC(=S)N1CC2C[C@@H](C1)Cn1c2cccc1=O)C(=O)OC (stereo not given in full)	8.8	10.9	-9.5	4.3
Nc1ncnc2c1ncn2[C@@H]1O[C@H](COP(=O)(O)CP(=O)(O)O)[C@@H](O)[C@H]1O	8.5	33.4	-17.2	0.5
NC(N)=N/N=C/c1ccc(N(c2ccccc2)c2ccccc2)cc1	58.4*	52.0*	81.3*	-2.3
C=C1C(=O)O[C@H]2C[C@@H](C)[C@@H]3C=CC(=O)[C@@]3(C)C[C@H]12	59.0*	82.4*	108.4*	4.7
CCOC(=O)[C@]12Cc3cc(OC)ccc3[C@H]1N(CC(=O)OC)C(=O)c1ccccc12	2.0	0.0	-6.9	-1.0
NC(=O)c1cn(C2OC(CO)C(O)C2O)c2ncnc(N)c12 (stereo not given)	55.4*!	71.4*	95.8*	-3.6
CCOC(=O)[C@]12Cc3ccc(C)cc3[C@H]1N(C1CCCCC1)C(=O)c1cc(OC)ccc12	u	54.7*	101.0*	20.0*
CCOC(=O)[C@]12Cc3cc(C)ccc3[C@H]1N(C1CCCCC1)C(=O)c1ccccc12	43.1	64.4*	86.4*	-3.4
CCOC(=O)[C@]12Cc3c(cc(OC)c(OC)c3OC)[C@H]1N(C1CCCCC1)C(=O)c1ccccc12	47.7	u	88.9*	-1.0
COC(=O)[C@@H]1[C@@H](CO)[C@@H]2Cn3c(ccc(-c4ccccc4F)c3=O)[C@H]1N2Cc1ccncc1	-1.5	-17.6	-8.0	1.2
CCOC(=O)[C@]12Cc3cc(Cl)ccc3[C@H]1N(C1CCCCC1)C(=O)c1cc(OC)ccc12	67.6*	100.9*	105.5*	-7.6
O=C(Cc1ccccn1)N1CC2(C1)[C@H](c1ccccc1)[C@H](CO)N2Cc1ccccn1	1.1	2.6	-4.8	-5.2
O=C(O)CCC(=O)NCCC1=c2ccccc2=N/C1=C\c1c(O)n(Cc2ccc(F)cc2)c(=S)[nH]c1=O	11.0	9.5	62.5*	0.5
Cc1cccc(C)c1-n1nnnc1C(c1cccc2ccccc12)N1CCC2(CC1)C(=O)NCN2c1ccccc1 (stereo not given)	11.5	31.6	-1.8	-0.8
N#Cc1cn(C2OC(CO)C(O)C2O)c2ncnc(N)c12 (stereo not given)	-6.6	94.5*	96.3*	-3.0
C=C1C(C)C2C(Cc3ccccc3)NC(=O)C23C(OC(C)=O)C=CC(C)(O)CC(C)CC=CC3C1O (stereo not given)	-10.6	-9.9	u	0.4
CCOC(=O)CSc1ccc(C(=O)N2CCC3(CC2)OCCO3)cc1[N+](=O)[O-]	1.3	1.0	9.5	-1.5
COC1CC2C=C(C)C=CC=CC(=O)NC(c3ccccc3)CC=CCCC(O)CC(=O)C2=C1O (stereo not given)	55.4*	22.1	116.2*	12.3*
SMILES	EWS-Fli inh	LGR2 antag	PAX8 inh HTS	CFTR F508del cor
O=C(Cc1cccnc1)N1CCCCN2[C@H](CO)[C@@H](c3ccc(C#CC4CC4)cc3)[C@H]2C1	-7.4	x	16.6	-3.5
COC(=O)C1=C(c2cccc(C#N)c2)C[C@@H]2CC[C@H]1N2C(=O)NCCCOC(C)C	-1.3	x	-13.5	-1.0
Cc1ccc2c(C)c3ccc4ccccc4c3c[n+]2c1	-43.0	-15.3	30.6	9.2*
Cc1ccc(C(=O)N[C@@H](C)CN2C3=NC[C@@H](Cc4ccccc4)N3C[C@H]2Cc2ccc(O)cc2)cc1Br	24.4	30.2	111.3*	2.9
C=C1[C@@H](C)[C@H]2[C@H](Cc3ccccc3)NC(=O)[C@]23OC(=O)/C=C/[C@H](O)CCC[C@@H](C)C/C=C/[C@H]3[C@@H]1O	-13.6	0.3	74.1*	3.6
O=C(N/N=C/c1c(O)n(Cc2ccc(F)cc2)c(=O)[nH]c1=O)c1ccccc1	10.0	-2.3	-4.3	-1.2
